Screening data from PubChem BioAssay.
JMJD2A Tudor inh = inhibitors of human JMJD2A Tudor domain; O75164; AlphaScreen JMJD2A-Tudor / H3K4me3 peptide binding; Potency, µM (titrated, usually from 114 µM), for the others: at the top dose activity change, negative = inhibition, actives largely listed as inhibitors; 390,000 tested, 4.4% active; AID 504339; note: % is set by controls: 0 for no effect and ±100 for the full control effect; nearly all actives have a fitted effect of over 50% in size
Sfp inh = Sfp phosphopantetheinyl transferase inhibition; Q9F4F7; Biochemical Sfp PPTase activity, qHTS; Potency, µM, without a hit: largest response in the series, negative = inhibition, most hits filed as inhibitors; 310,000 tested, 3.5% active; AID 1490;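 note: the enzyme is Sfp with the accession as filed and its product quenches rhodamine fluorescence; 0% = enzyme reaction without inhibitor and -100% = no enzyme wells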
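Fluorescence-quenching assay with 15 nM Sfp, 5 uM rhodamine-CoA and 12.5 uM BHQ-2-labelled ybbR peptide in pH 7.6 Hepes/MgCl2 buffer. Enzyme was pre-incubated with compound for 15 min at room temperature. Rate was taken from the 30-min fluorescence change (525/598 nm).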
HP1b chromo inh = blocks HP1-beta chromodomain binding to methylated histone tails | Potency, µM (series often up to 114 µM), for the others: top-dose activity change, negative = inhibition, most hits filed as inhibitors | AlphaScreen HP1-beta / biotin-H3K9me3 peptide binding | 390,000 tested, 0.56% active | P83916; note: nearly all actives have a fitted effect of over 70% in size
Target sequence (P83916 whole entry, looked up): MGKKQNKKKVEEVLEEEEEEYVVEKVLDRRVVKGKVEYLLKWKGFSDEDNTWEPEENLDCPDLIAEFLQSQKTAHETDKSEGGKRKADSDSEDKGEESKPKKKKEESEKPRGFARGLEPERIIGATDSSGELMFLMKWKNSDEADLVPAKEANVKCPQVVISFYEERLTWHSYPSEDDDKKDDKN
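HP1-beta protein (50 nM final) preincubated 30 min at room temperature with biotinylated H3(1-18)K9me3 peptide (50 nM) in PBS pH 7.4, 0.01% Tween-20, then compound added for 30 min. AlphaScreen streptavidin donor/nickel chelate acceptor beads (10 ug/mL final), 30 min dark, luminescence read.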
BAZ2B inh = BAZ2B (human) inhibition; Q9UIF8; AlphaScreen BAZ2B-H3K14Ac peptide displacement; Potency, µM (highest dose often 114 µM), for inactives: at the top dose activity change, negative = inhibition, hits mostly inhibitors; 360,000 tested, 4.4% active; AID 504333; note: % is set by controls: 0 for no effect and ±100 for the full control effect; nearly all actives have a fitted effect of over 60% in size
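AlphaScreen luminescence quantifies BAZ2B engagement of H3K14Ac peptide; the protein and biotinylated peptide are both at 50 nM final, buffer PBS pH 7.4 with 0.01% Tween-20, all steps at room temperature.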
G9a inh = inhibitors of human histone lysine methyltransferase G9a | Q96KQ7 | G9a H3K9 monomethylation, AlphaScreen, 2 h | Potency, µM (doses to about 102 µM), for the others: at the top dose activity, negative = inhibition, hits mostly inhibitors | 350,000 tested, 8.8% active; note: % is set by controls: 0 for no effect and ±100 for the full control effect; nearly all actives have a fitted effect of over 75% in size
Target sequence (Q96KQ7 913-1193 limits assumed): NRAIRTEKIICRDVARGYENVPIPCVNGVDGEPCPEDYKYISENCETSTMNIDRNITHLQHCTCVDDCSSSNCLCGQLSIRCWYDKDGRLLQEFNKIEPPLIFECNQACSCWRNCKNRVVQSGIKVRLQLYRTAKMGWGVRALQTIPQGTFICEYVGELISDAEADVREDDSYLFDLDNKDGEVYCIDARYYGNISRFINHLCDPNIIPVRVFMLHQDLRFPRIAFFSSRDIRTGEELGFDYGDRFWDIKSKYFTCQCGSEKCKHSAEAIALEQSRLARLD
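Step 1: enzyme (final 20 nM) with compound, 15 min RT. Step 2: substrate peptide 500 nM and SAM 20 uM, 2 h RT. Step 3: anti-H3K9me1 antibody and AlphaScreen beads, 10 min, then plate read.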
Active calls of the source: *; [ ] = remark or other dose. The list is not random: actives were taken first. Their share in the collection is about 12%. Calls come from the whole dose curve; as a rule, active = well fitted curve in the direction sought with a large enough effect; inconclusive = small, poorly fitted or top-dose-only effect, or another doubt; inactive = no such curve, though single readings can be large; an effect the other way counts as inactive or inconclusive. Potency is the fitted concentration of half-maximal effect.

Results for COc1ccc(C)cc1NC(=O)CN1CCN(C/C=C/c2ccccc2)CC1 ?
JMJD2A Tudor inh: inconclusive; Sfp inh: 89µM*; HP1b chromo inh: 2%; BAZ2B inh: 5%; G9a inh: inconclusive

How did Cc1ccc(N(CC(O)CN2CCCCC2)S(=O)(=O)c2ccccc2[N+](=O)[O-])cc1 (centres undefined) do in these assays?
JMJD2A Tudor inh: -24%[57.1 µM]; Sfp inh: 5%; HP1b chromo inh: 6%; BAZ2B inh: -14%; G9a inh: -41%

What do the screens show for `Cc1cc(C)c(C#N)c(SCc2nnc(-c3ccccc3)o2)n1`?
JMJD2A Tudor inh: 1%; Sfp inh: -11%; HP1b chromo inh: 39%; BAZ2B inh: 21%; G9a inh: -9%[59 µM]

Results for CC(C)(C)C(=O)Nc1nnc(-c2ccccc2)c(-c2ccccc2)n1 ?
JMJD2A Tudor inh: -3%; Sfp inh: -1%; HP1b chromo inh: 19%; BAZ2B inh: -4%

How did COc1cc2c(cc1OC)CN(c1nc(CN3CCCCC3)nc3sc4c(c13)CCCC4)CC2 do in these assays?
JMJD2A Tudor inh: -34%; Sfp inh: inconclusive; HP1b chromo inh: 0%; BAZ2B inh: inconclusive; G9a inh: inconclusive

How did COc1ccc(OCC(=O)NC(=O)c2ccccc2OC)c([N+](=O)[O-])c1 do in these assays?
JMJD2A Tudor inh: -25%; HP1b chromo inh: -2%; BAZ2B inh: -37%; G9a inh: 50µM*

What do the screens show for `Cc1ccc(-c2nsc3c(N4CCN(C(=O)c5ccco5)CC4)ncnc23)cc1`?
Sfp inh: inconclusive; BAZ2B inh: 8%; G9a inh: -6%

Results for O=C(Cc1ccc([N+](=O)[O-])cc1)NCc1ccccn1 ?
JMJD2A Tudor inh: -5%; Sfp inh: 7%; HP1b chromo inh: 44%; BAZ2B inh: -5%; G9a inh: 55%[12.7 µM]

Results for COc1ccccc1CNS(=O)(=O)c1cc(CN2C(=O)c3cccnc3C2=O)ccc1OC ?
JMJD2A Tudor inh: 28%; Sfp inh: 4%; HP1b chromo inh: 44%; BAZ2B inh: 56µM*; G9a inh: -5%

How did COC(=O)CSc1nc2c(c(-c3ccc(O)cc3)c1C#N)CCCC2 do in these assays?
JMJD2A Tudor inh: -26%; Sfp inh: -1%; HP1b chromo inh: 12%; BAZ2B inh: -25%; G9a inh: inconclusive

What do the screens show for `Cc1cccc(C)c1NC(=O)NC1(C(=O)N2CCCC2)CCCCC1`?
JMJD2A Tudor inh: -3%; Sfp inh: 9%; HP1b chromo inh: 20%; BAZ2B inh: -9%; G9a inh: 2%

Results for CC(=O)c1ccc(NC(=O)CN2CCC(C(=O)c3ccc(F)cc3)CC2)cc1 ?
JMJD2A Tudor inh: 2%; Sfp inh: 8%; HP1b chromo inh: 28%; BAZ2B inh: -26%; G9a inh: 19%

What do the screens show for `CCCCNc1cc(=O)n(C)c(=O)[nH]1`?
JMJD2A Tudor inh: -13%; Sfp inh: -1%; HP1b chromo inh: 34%; BAZ2B inh: 6%; G9a inh: 50µM*

How did O=C(NCc1ccccc1F)C1CCCN1C(=O)Nc1cccc(F)c1 (centres undefined) do in these assays?
JMJD2A Tudor inh: -5%; Sfp inh: 14%; HP1b chromo inh: 31%; BAZ2B inh: -6%; G9a inh: 15%

What do the screens show for `COC(=O)[C@@]1(Cc2ccc(OC)cc2)[C@H]2c3cc(C(=O)N4CCCC4)n(CCN4CCNC4=O)c3C[C@H]2CN1C(=O)c1ccccc1`?
Sfp inh: -11%; BAZ2B inh: -11%; G9a inh: 79µM*

Results for O=C(NCc1ccc(C(=O)O)cc1)OCc1ccccc1 ?
JMJD2A Tudor inh: 2%; Sfp inh: 6%; HP1b chromo inh: -2%; BAZ2B inh: 3%; G9a inh: -5%

How did COc1ccc(Cl)cc1C(=O)Nc1nnc2n1CCS2 do in these assays?
JMJD2A Tudor inh: -28%; HP1b chromo inh: 7%[57 µM]; BAZ2B inh: -20%; G9a inh: inconclusive

How did Cc1cc2c3c(c1C)C(=O)C(=O)N3C(C)(C)CC2C (centres undefined) do in these assays?
JMJD2A Tudor inh: inconclusive; Sfp inh: 17%; HP1b chromo inh: -16%; BAZ2B inh: inconclusive; G9a inh: inconclusive

How did O=C(CSc1ccsc1[N+](=O)[O-])N1CCN(c2ccc(Cl)cc2)CC1 do in these assays?
JMJD2A Tudor inh: inconclusive; Sfp inh: -4%; HP1b chromo inh: -16%; BAZ2B inh: inconclusive; G9a inh: 50µM*

How did Cc1ccc(NC(=O)COC(=O)c2cccnc2Cl)cc1S(=O)(=O)N1CCCCC1 do in these assays?
JMJD2A Tudor inh: -20%; Sfp inh: 10%; HP1b chromo inh: 5%; BAZ2B inh: -23%; G9a inh: -43%

Results for Cc1cccc(C)c1Nc1ncnc2ccccc12 ?
JMJD2A Tudor inh: 8%; Sfp inh: 3%; HP1b chromo inh: 56%; BAZ2B inh: 1%; G9a inh: 12%

What do the screens show for `O=C(Nc1cccc([N+](=O)[O-])c1)Nc1cccs1`?
JMJD2A Tudor inh: inconclusive; Sfp inh: -27%; HP1b chromo inh: -8%; BAZ2B inh: inconclusive; G9a inh: 40µM*

Results for Cc1[nH]n(-c2ncc(-c3ccc(Cl)cc3)s2)c(=O)c1C(c1ccc(Cl)cc1)C(C#N)C#N (centres undefined) ?
JMJD2A Tudor inh: 56µM*; Sfp inh: inconclusive; HP1b chromo inh: inconclusive; BAZ2B inh: inconclusive; G9a inh: inconclusive

What do the screens show for `O=C(O)c1cccc(-c2ccc(/C=N/n3cnnc3)o2)c1`?
JMJD2A Tudor inh: -2%; Sfp inh: 0%; HP1b chromo inh: 28%; BAZ2B inh: -29%; G9a inh: -13%[59 µM]

How did CCOc1ccc(-c2cnc(NCc3cccc(Cl)c3)n2C)cc1 do in these assays?
JMJD2A Tudor inh: 20µM*; HP1b chromo inh: inconclusive; BAZ2B inh: inconclusive; G9a inh: 7.9µM*

Results for CC(=O)c1ccc(NS(=O)(=O)c2ccc3[nH]c4c(c3c2)CCCC4)cc1 ?
JMJD2A Tudor inh: inconclusive; HP1b chromo inh: -12%; BAZ2B inh: 79µM*; G9a inh: inconclusive

How did COc1ccc(N(CC(=O)NCc2ccc(F)cc2)S(=O)(=O)c2c(C)n[nH]c2C)cc1 do in these assays?
JMJD2A Tudor inh: -7%; Sfp inh: 15%; HP1b chromo inh: 23%; BAZ2B inh: -3%; G9a inh: 11%[59 µM]

Results for CCNc1nc(Cl)nc(NCc2ccccc2)n1 ?
JMJD2A Tudor inh: -9%; Sfp inh: 32%; HP1b chromo inh: 37%; BAZ2B inh: -8%; G9a inh: 69%[59 µM]

Results for COc1ccc2[nH]c(-c3ccc(C)cc3)cc(=O)c2c1 ?
JMJD2A Tudor inh: -15%; Sfp inh: 12%; HP1b chromo inh: 39%; BAZ2B inh: 7%; G9a inh: 79µM*

What do the screens show for `Nc1nnc(SCC(=O)NNC(=O)c2ccc(Cl)cc2)s1`?
JMJD2A Tudor inh: -17%; HP1b chromo inh: 23%; BAZ2B inh: -1%; G9a inh: 8.9µM*
